KCNQ2 pot – potentiators of rat KCNQ2 potassium channel. B-score at 10 µM. actives 0.54% (n = 310,000). O88943. CHO-K1 KCNQ2, FluxOR thallium flux fluorescence; active compounds read high;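 active = fluorescence ratio B-score at least 3 SD of library B-scores, with initial fluorescence B-score within 3 of them, cut at about 5.3 in these data; same plate scores as AID 2156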;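 also: B-score of peak minus minimum over baseline fluorescence ratio after K+ and Tl+ stimulus; positive B-score means potentiation of KCNQ2 with more thallium influx and brighter signal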
Target sequence (O88943 whole entry, looked up): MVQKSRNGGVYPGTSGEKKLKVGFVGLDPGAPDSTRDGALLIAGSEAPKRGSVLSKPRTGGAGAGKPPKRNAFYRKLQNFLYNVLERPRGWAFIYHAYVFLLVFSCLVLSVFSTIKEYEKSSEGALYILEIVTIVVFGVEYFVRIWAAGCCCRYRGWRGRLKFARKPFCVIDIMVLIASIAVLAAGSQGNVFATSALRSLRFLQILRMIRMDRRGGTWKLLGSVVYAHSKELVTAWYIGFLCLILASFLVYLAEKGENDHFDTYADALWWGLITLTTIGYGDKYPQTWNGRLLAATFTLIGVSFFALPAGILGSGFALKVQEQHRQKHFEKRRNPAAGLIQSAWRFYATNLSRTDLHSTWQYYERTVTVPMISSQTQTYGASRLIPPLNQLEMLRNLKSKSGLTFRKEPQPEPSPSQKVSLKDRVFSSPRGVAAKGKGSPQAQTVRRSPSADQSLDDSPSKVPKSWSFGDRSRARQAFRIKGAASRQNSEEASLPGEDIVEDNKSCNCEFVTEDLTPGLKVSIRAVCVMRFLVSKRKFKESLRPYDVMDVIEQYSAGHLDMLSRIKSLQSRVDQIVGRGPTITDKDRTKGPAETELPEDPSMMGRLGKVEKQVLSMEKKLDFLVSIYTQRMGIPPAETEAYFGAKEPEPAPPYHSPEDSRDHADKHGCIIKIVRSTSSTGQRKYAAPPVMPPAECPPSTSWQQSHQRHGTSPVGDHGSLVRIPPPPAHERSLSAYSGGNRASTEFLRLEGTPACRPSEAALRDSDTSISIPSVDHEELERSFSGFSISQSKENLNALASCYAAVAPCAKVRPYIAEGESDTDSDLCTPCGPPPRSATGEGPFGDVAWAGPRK
KCNQ2 block – inhibitors of rat KCNQ2 potassium channel. CHO-K1 KCNQ2, FluxOR thallium flux, 20 min; active compounds read low. B-score at 10 µM. actives 1.1% (n = 310,000). AID 2156;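 active = fluorescence ratio B-score at most minus 3 library SDs, with starting brightness B-score within 2 library SDs, cut at about -5.5 in these data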
An asterisk follows results filed as active; i = inactive; / = not tested or not shown. Only some compounds are listed: those with a hit (about 1.6% of all), similar ones and a draw of the others.

SMILES | KCNQ2 pot | KCNQ2 block
Cc1nn2c(N3CCN(C)CC3)cc(C(C)(C)C)nc2c1-c1ccccc1 | / | i
COc1ccccc1NC(=O)CNC(=O)c1ccc(Br)o1 | 2.22 | i
COc1cccc(CNC(=O)CN2C(=O)CSc3ccc(S(=O)(=O)N4CCCC4)cc32)c1 | / | i
COC(=O)CSc1nnc(-c2ccc(NS(=O)(=O)c3ccccc3)cc2)o1 | -6.18 | -6.18*
COc1cccc(/C=N/NC(=O)c2ccc([N+](=O)[O-])cc2Cl)c1O | 7.73* | i
CCOC(=O)C1CCCN(CCc2ccccc2)C1 (configuration not stated) | 1.38 | i
NC(=O)C1(N2CCCCC2)CCN(C(=S)Nc2cc(F)cc(F)c2)CC1 | 0.02 | i
CN(C)S(=O)(=O)c1cccc(C(=O)OCC(=O)NCc2ccc3c(c2)OCO3)c1 | 0.06 | i
CN(CCCNC(=O)CSc1cc(=O)n(C)c2ccc(Cl)cc12)Cc1ccccc1 | 0.08 | i
N/C(=N\OC(=O)CC1CCCCC1)c1ccc([N+](=O)[O-])cc1 | / | i
O=C(/C=C\c1ccc2c(c1)OCO2)CC1(O)C(=O)Nc2ccccc21 (configuration not stated) | 0.31 | i
CCOC(=O)N1CCC(NC(=O)c2oc3c(C)c(C)ccc3c2C)CC1 | -5.66 | -5.66*
CCOC(=O)CSC1=C(C#N)C(c2ccco2)C(C(=O)Nc2cccc(C(F)(F)F)c2)=C(C)N1 (configuration not stated) | -7.22 | -7.22*
CCCc1cc(CNC(=O)C2CCC(=O)N(Cc3ccccc3OC)C2)on1 (configuration not stated) | / | i
O=C(CCN1CCCCC1)c1ccc2c(c1)OCCO2 | / | i
CC(C)Oc1cccc(C2NC(=O)c3ccccc3O2)c1 (configuration not stated) | / | i
Cc1ccc(-c2cnc(-c3ccccc3C(=O)O)o2)cc1 | 0.07 | i
CCOc1ccc(CSC(=N)N)cc1 | 1.54 | i
Cc1cc(C)c2nc(NCCCNC(=S)NCCCN(C)C)c(C#N)cc2c1 | -7.29 | -7.29*
CCOC(=O)c1c(-n2c(C)cc(C=O)c2C)sc2c1CCCC2 | -6.12 | -6.12*
FC(F)(F)c1ccc(-c2csc(-c3ccno3)n2)cc1 | / | i
C=CCN(c1cccc(C(F)(F)F)c1)S(=O)(=O)c1cccc(C(=O)OCC(=O)NCCC)c1 | 6.6* | i
COC(=O)[C@]1(C)N[C@H](c2ccc(-c3ccc(Cl)c(Cl)c3)c(OC)c2)[C@@H]2C(=O)N(C)C(=O)[C@@H]21 | / | i
COc1ccc(/C=C2\C(=O)ON=C2c2ccccc2)cc1 | / | i
CN1N=C2c3ccccc3CCC2C1c1ccc(Cl)cc1 (configuration not stated) | / | i
SMILES | KCNQ2 pot | KCNQ2 block
CCCN(CCC)C(=O)CC(c1ccccc1)c1cc(C)ccc1O (configuration not stated) | -6.04 | -6.04*
CCOC(=O)C1=C(N)OC2=C(C(=O)CC(C)(C)C2)C1c1ccoc1 (configuration not stated) | 0.89 | i
COc1ccccc1N1CCN(/N=C/c2ccc([N+](=O)[O-])cc2)CC1 | / | i
COc1ccc(OC)c(CNn2c(-c3cccc(C)c3)nc3ccccc3c2=O)c1 | -5.69 | -5.69*
O=C1c2ccccc2C(=O)N1CCCCN(C(=O)c1ccc(Cl)s1)c1ccc(Cl)cc1 | -5.61 | -5.61*
CSc1nnc(NC(=O)c2ccco2)s1 | 1.61 | i
Cc1ccc(C(=O)NC(C)C2CC3CCC2C3)c(C)c1 (configuration not stated) | -7.72 | -7.72*
Cc1cccc(Cc2cnc(N3C(=N)SC(C)C3=O)s2)c1 (configuration not stated) | 6* | i
COc1ccccc1CN1CCCC(CN(CCN(C)C)C(=O)c2ccc(C)cc2)C1 (configuration not stated) | 0.1 | i
CCOc1cc(Br)ccc1S(=O)(=O)NCc1ccccc1 | / | i
c1ccc(Nc2nc(-c3ccccc3)ns2)cc1 | 1.44 | i
COc1nc(C)cc(C)c1S(=O)(=O)c1ccc(Cl)cc1 | 0.07 | i
CCN1C(=O)/C(=C/c2cccs2)SC1=Nc1ccc(OC)cc1 | 1.01 | i
COc1ccc(S(=O)(=O)N2CCC(C(=O)N[C@@H](C)C(=O)NCc3ccccc3OC)CC2)cc1 | 0.23 | i
CCOC(=O)N1CCN(Cc2c(O)ccc3ccccc23)CC1 | / | i
COc1ccc(NC2CCCN(C(=O)COc3ccc(Cl)cc3C)C2)cc1OC (configuration not stated) | -6.13 | -6.13*
CC1C(=O)C(C)C(c2ccc(Br)cc2)NC1c1ccc(Br)cc1 (configuration not stated) | -6.28 | -6.28*
O=C(CC12CC3CC(CC(C3)C1)C2)N/N=C/c1ccc([N+](=O)[O-])o1 | 16.1* | i
CCCc1cc(=O)[nH]c(SCCc2ccccc2)n1 | 1.43 | i
CNC1(c2nnnn2-c2ccccc2C)CCOC(C)(C)C1 (configuration not stated) | / | i
Cc1ccc(O)c(C(=O)c2cnc3c(c2)CN(C)C(=O)N3)c1 | 0.53 | i
CCOc1ccc(NC(=O)c2ccc(F)cc2F)cc1 | 0.1 | i
CN(Cc1ccc(OC(F)F)cc1)C(=O)c1ccc2c(=O)n3c(nc2c1)CCC3 | 0.02 | i
CN1C(=O)[C@H](Cc2ccc([N+](=O)[O-])cc2)NC1=S | / | i
COc1ccc(C)cc1N(C)C(=O)Cc1c(C(=O)O)n(C)c2ccccc12 | / | i
SMILES | KCNQ2 pot | KCNQ2 block
COc1cccc(CN2CCCC(C(=O)c3ccc4c(c3)OCO4)C2)c1O (configuration not stated) | / | i
O=[N+]([O-])c1ccc(C[n+]2cccc3c4ccccc4ccc32)cc1 | 1.06 | i
COc1ccc(C2CC(C)(c3ccc(OC)cc3OC)Nc3ccccc3N2)c(OC)c1 (configuration not stated) | -6.4 | -6.4*
Cc1cccc(C(=O)OCC(=O)N2CCCC2=O)c1[N+](=O)[O-] | 1.99 | i
CSc1ccc(CN(C)CC(=O)NCCc2ccccc2)cc1 | / | i
CC1CCCN(S(=O)(=O)c2ccc3c(c2)c(=O)nc2ccccn23)C1 (configuration not stated) | / | i
COC(=O)C/C=C/[C@@H](C)[C@@H](/C=N/OC[C@H]1O[C@H](c2ccccc2)C=C[C@@H]1Oc1ccc(OC)cc1)OC | -6.9 | -6.9*
OCCNc1nc(Nc2ccccc2)nc2ccccc12 | 3.08 | i
Cc1ccccc1NC1=NC(=S)N(c2ccccc2)C12CCOC(C)(C)C2 (configuration not stated) | 0.22 | i
COC(=O)c1ccc(NC(=O)C(=O)N2CCN(C(=S)NCCc3ccccc3)CC2)cc1 | 0.7 | i
Cc1ccc(-c2c(C(=O)N/N=C/c3ccsc3)nnn2-c2nonc2N)cc1 | 0.7 | i
Cc1ccc(S(=O)(=O)N(C)C)cc1NC(=O)CCNC(=O)c1ccco1 | / | i
CC(C#Cc1c([C@@H](C)Oc2ccccc2)nnn1Cc1ccccc1)Oc1ccccc1 (some centres not stated) | -6.34 | -6.34*
CCC1CCCCN1CCCNC(=O)c1ccc2c(c1)N(Cc1c(F)cccc1Cl)C(=O)CS2 (configuration not stated) | / | i
O=C(Nc1ccccc1)N1CCc2c([nH]c3ccccc23)C1C(F)(F)F (configuration not stated) | / | i
O=P(C(=NCCO)NO)(N1CCOCC1)N1CCOCC1 | / | i
O=C(Nc1csc(Cc2c(Cl)cccc2Cl)n1)NN1CCOCC1 | 6.08* | i
Cc1cc(Cl)ccc1OCC(=O)NCCCCc1ccccc1 | -6.32 | -6.32*
Cc1ccc(NC(=O)c2ccccc2OCC(=O)c2ccccc2)cc1 | / | i
